Legend:
Assay type in all cases: functional
[1] = tested on: Plasmodium falciparum; experiment: GSK_TCMDC: Inhibition of Plasmodium falciparum 3D7 in whole red blood cells, using parasite LDH activity as an index of growth. Test compounds present at 2uM
[2] = tested on: Plasmodium falciparum; experiment: GSK_TCMDC: Inhibition of Plasmodium falciparum Dd2 in whole red blood cells, using parasite LDH activity as an index of growth. Test compounds present at 2uM
[3] = tested on: HepG2; experiment: GSK_TCMDC: Percent inhibition of human HepG2 cell line. Test compounds present at 10uM.

| SMILES | Inhibition [1] | Inhibition [2] | Inhibition [3] |
| --- | --- | --- | --- |
| Cc1cccc2nc(-c3ccc(-c4ccc(CN5CCN(c6ccncc6)CC5)cc4)cc3)[nH]c12.O=C(O)C(F)(F)F | 100% | 100% | 98% |
| Cc1cc2ccc(/C=C/C(=O)NC3CCC(CCN4CCc5ccc(C#N)cc5CC4)CC3)cc2[nH]1.Cl (stereo not given) | 84% | 56% | 19% |
| Cc1cccc(-c2nc3[nH]c(=O)cc(NC(=O)C(C)C)n3n2)c1 | 96% | 93% | 0% |
| O=S(=O)(c1ccccc1Cl)N1CCCCC(c2ccc(C(F)(F)F)cc2)=N1 | 86% | 72% | 22% |
| CN1CCCc2ccc(NC(=O)c3cc(-c4ccc(Cl)cc4)cs3)cc2C1.O=C(O)C(F)(F)F | 94% | 40% | 35% |
| O=C(O)C(F)(F)F.c1cc(CN2CCc3ccccc3CC2)cc(-c2c[nH]c3nc(NC4CCCC4)ncc23)c1 | 99% | 49% | 31% |
| O=C(Nc1ccc(-c2cccc(-c3nc4cc(F)ccc4[nH]3)c2)cc1)Nc1ccc(F)c(F)c1F | 100% | 98% | 70% |
| O=C(Cc1ccc([N+](=O)[O-])cc1)N1CCc2cc3nccc(N4CCN5CCC[C@@H]5C4)c3cc21 | 95% | 7% | 0% |
| O=C(NCc1ccccc1)c1ncn(CCCN2CCC(N3CCCC3)CC2)c1-c1ccc(Cl)c(Cl)c1.O=CO | 89% | 36% | 8% |
| Clc1ccc(CNc2ccnc(NCc3ccc4c(c3)OCCCO4)n2)c(Cl)c1 | 94% | 20% | 50% |

From ChEMBL document CHEMBL1157539, “Thousands of chemical starting points for antimalarial lead identification” (Nature, 2010)
